Test [1] is described as follows: qHTS to identify inhibitors of the type 1 interferon - major histocompatibility complex class I in skeletal muscle: primary screen against the NCATS Pharmaceutical Collection (AID 1347407).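 Further: luminescence of HiBiT knocked into endogenous HLA-B as interferon-induced MHC class I level.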 Further: potency means the concentration at half of the fitted maximal effect. In short, it runs like this: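 Cells were seeded with 4 ng/ml IFN-beta, incubated 1 h, then dosed with compounds over eight 1:5 steps up to 46 uM final. After 24 h at 37 C, HiBiT lytic reagent was added and luminescence read after 10 min lysis in the dark.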

Test [2] concerns the target Protein phosphatase 1D (Homo sapiens) (UniProt O15297). Put plainly: RapidFire Mass Spectrometry qHTS Assay for Modulators of WT P53-Induced Phosphatase 1 (WIP1) (AID 1347424).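 Further: amount of dephosphorylated VEPPL-S-QETFS peptide product formed by WIP1.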 Further: potency means the concentration at half of the fitted maximal effect. Put shortly: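 10 nM WIP1 preincubated with compounds 1 hr at room temperature in pH 7.5 Tris buffer with 30 mM MgCl2, 1 mM TCEP; 2 uM VEPPL-pS-QETFS phosphopeptide for 5 min, formic acid quench; dephosphorylated product quantified by RapidFire MS against labelled standard.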
In general terms: Quantitative high-throughput screening tests each substance at several concentrations.

Test [3] can be described thus: qHTS to identify inhibitors of the type 1 interferon - major histocompatibility complex class I in skeletal muscle: primary screen against the NCATS Mechanism Interrogation Plate v5.0 (MIPE) Libary (AID 1347411). Further: nearly all actives have a fitted effect of over 65% in size. Put shortly:
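Immortalized human myoblasts (C25cl48) with HiBit knocked into endogenous HLA-B*08:01 were stimulated with 4 ng/ml IFN-beta and given compounds in 11-point 1:3 titration from 46 uM. After 24 h at 37 C, lytic HiBiT luminescence was read.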

42 compounds from PubChem BioAssay (NCATS) can be followed below.

Records with an inconclusive call do not appear. Where a call stands in place of a potency, no number is given. Activity calls are given as the source filed them. The call rests on the fitted dose curve; in most records, active means well fitted curve in the direction sought with a large enough effect; inconclusive means small, poorly fitted or top-dose-only effect, or another doubt; inactive means no such curve, though single readings can be large; an effect the other way counts as inactive or inconclusive.

Chain of Protein phosphatase 1D (Homo sapiens) (O15297 whole entry, looked up): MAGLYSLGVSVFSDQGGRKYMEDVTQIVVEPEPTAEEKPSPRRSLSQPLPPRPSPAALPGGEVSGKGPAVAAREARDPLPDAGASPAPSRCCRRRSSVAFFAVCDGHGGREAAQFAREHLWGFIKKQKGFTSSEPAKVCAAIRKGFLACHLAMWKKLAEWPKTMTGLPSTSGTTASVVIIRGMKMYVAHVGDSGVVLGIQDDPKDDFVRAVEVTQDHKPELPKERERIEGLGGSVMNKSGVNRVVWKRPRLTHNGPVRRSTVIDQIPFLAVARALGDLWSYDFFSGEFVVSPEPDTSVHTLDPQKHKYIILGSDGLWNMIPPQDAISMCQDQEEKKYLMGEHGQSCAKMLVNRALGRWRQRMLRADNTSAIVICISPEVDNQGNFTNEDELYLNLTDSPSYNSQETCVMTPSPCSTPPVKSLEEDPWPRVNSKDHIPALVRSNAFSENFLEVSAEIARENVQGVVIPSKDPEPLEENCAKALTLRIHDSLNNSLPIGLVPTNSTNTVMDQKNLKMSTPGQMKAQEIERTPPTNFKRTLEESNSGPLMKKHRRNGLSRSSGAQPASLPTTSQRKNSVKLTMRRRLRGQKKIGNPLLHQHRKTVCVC

Take `O=[N+]([O-])c1cc([As](=O)(O)O)ccc1O`: the Potency result in test [1] and in test [2] was “inactive” throughout.
`COc1ccc2c(c1OC)CN1CCc3cc4c(cc3C1C2)OCO4` (stereo not drawn): the Potency result in test [1] and in test [2] was “inactive” each time.
Regarding `CC(C)CC(N(C)C)C1(c2ccc(Cl)cc2)CCC1` (stereo not drawn), the Potency result in test [1] and in test [2] was “inactive” in each case.
Consider `N[C@@H]1C[C@H]1c1ccccc1`, for which the Potency entry in test [1], in test [3] and in test [2] was “inactive” throughout.
Regarding `Oc1cc(Cl)ccc1Oc1ccc(Cl)cc1Cl`, the Potency entry in test [1] and in test [2] was “inactive” throughout.
As to `CC[N+]1(C)CCCC(OC(=O)C(O)(c2ccccc2)c2ccccc2)C1` (stereo not drawn), the Potency entry in test [1] and in test [2] was “inactive” in each case.
For `Oc1ccccc1-c1ccccc1`, the Potency entry in test [1] and in test [2] was “inactive” each time.
Take `Cc1ccc2c(c1)C1CN(C)CCC1N2` (stereo not drawn): the Potency result in test [1] and in test [2] was “inactive” throughout.
Take `O=c1[nH]c2ccccc2n1C1CCN(CCCC(c2ccc(F)cc2)c2ccc(F)cc2)CC1`: the Potency result in test [2] was “inactive”.
With `C=CCN1CC[C@]23c4c5ccc(O)c4O[C@H]2C(=O)CC[C@@]3(O)[C@H]1C5`, the Potency result in test [1] and in test [2] was “inactive” in each case.
On to `C[C@]12C/C(=C/O)C(=O)C[C@@H]1CC[C@@H]1[C@@H]2CC[C@@]2(C)[C@H]1CC[C@]2(C)O`, for which, in test [2], the Potency result is “inactive”.
For `CCOP(=S)(OCC)Oc1cc(C)nc(C(C)C)n1`, the Potency result in test [1] and in test [2] was “inactive” each time.
With `Cc1ccc(-c2nc3ccc(C)cn3c2CC(=O)N(C)C)cc1`, the Potency entry in test [1] and in test [2] was “inactive” in each case.
As for `Fc1ccc(C(OCCN2CCN(CCCc3ccccc3)CC2)c2ccc(F)cc2)cc1`, the Potency entry in test [2] was “inactive”.
Regarding `CC(C)=CC1C(C(=O)OCc2cccc(Oc3ccccc3)c2)C1(C)C` (stereo not drawn), the Potency entry in test [1] and in test [2] was “inactive” in each case.
For `COC1(CS(=O)c2ccccc2)CCN(CCc2c[nH]c3ccc(F)cc23)CC1` (stereo not drawn), in test [3], the Potency result is “inactive”.
In the case of `CCC(=O)C(CC(C)N(C)C)(c1ccccc1)c1ccccc1` (stereo not drawn), the Potency result in test [2] was “inactive”.
Turning to `FC(F)(F)c1cccc(C2=CCN(CCc3ccc4ccccc4c3)CC2)c1`, the Potency entry in test [1] and in test [2] was “inactive” in each case.
`CCN(C(C)=O)c1cccc(-c2ccnc3c(C#N)cnn23)c1`: the Potency result in test [1] and in test [2] was “inactive” in each case.
Regarding `c1ccc2c(c1)Nc1ccccc1S2`, the Potency entry in test [1] and in test [2] was “inactive” throughout.
Consider `Oc1cccc2cccnc12`, for which the Potency entry in test [1] and in test [2] was “inactive” each time.
On to `CC1NCCOC1c1ccccc1` (stereo not drawn), for which the Potency entry in test [1] and in test [2] was “inactive” throughout.
On to `Clc1cccc(N2CCNCC2)c1`, for which the Potency entry in test [1] and in test [2] was “inactive” throughout.
Take `CN(C)CCN(C)CCc1ccc(Cl)c(Cl)c1`: in test [3], the Potency result is “inactive”.
With `CCOC(=O)C1(c2ccccc2)CCN(CCC(C#N)(c2ccccc2)c2ccccc2)CC1`, the Potency result in test [1] and in test [2] was “inactive” in each case.
`C=C(C)[C@H]1Cc2c(ccc3c2O[C@@H]2COc4cc(OC)c(OC)cc4[C@@H]2C3=O)O1`: the Potency entry in test [2] is “inactive”.
Still for that read-out and setting: the same measure for `Clc1ccc(COC(Cn2ccnc2)c2ccc(Cl)cc2Cl)cc1` (stereo not drawn): “inactive”.
With `c1ccc2c(c1)OCC(C1=NCCN1)O2` (stereo not drawn), the Potency entry in test [1] and in test [2] was “inactive” in each case.
On to `C#CCOC(C(=O)OCCN(C)C)(c1ccccc1)c1ccccc1`, for which the Potency result in test [1] and in test [2] was “inactive” each time.
Turning to `C[C@H]1O[C@@H](O[C@H]2[C@@H](O)C[C@H](O[C@H]3[C@@H](O)C[C@H](O[C@H]4CC[C@@]5(C)[C@H](CC[C@@H]6[C@@H]5CC[C@]5(C)[C@@H](C7=CC(=O)OC7)CC[C@]65O)C4)O[C@@H]3C)O[C@@H]2C)C[C@H](O)[C@@H]1O`, in test [1], the Potency was 0.0264 µM (active). The Potency result in test [2] is “inactive”.
On to `CNC(=O)c1ccc(N2C(=S)N(c3ccc(C#N)c(C(F)(F)F)c3)C(=O)C23CCC3)cc1F`, for which the Potency result in test [3] was “inactive”.
Turning to `O=c1oc2ccccc2c(O)c1C(CC(O)c1ccc(-c2ccc(Br)cc2)cc1)c1ccccc1` (stereo not drawn), in test [1], the Potency result is “inactive”. Moreover, the Potency in test [2] was 8.91 µM (active).
With `O=C(O)C(=O)c1cn(Cc2ccccc2)c2ccc(-c3ccc(OC(F)(F)F)cc3)cc12`, the Potency entry in test [3] was “inactive”.
For the compound `CC1OC(C)OC(C)O1` (stereo not drawn), the Potency entry in test [1] and in test [2] was “inactive” throughout.
As to `CC(C)NCC(O)c1ccccc1Cl` (stereo not drawn), the Potency entry in test [1] and in test [2] was “inactive” throughout.
As to `CCN(CC)CCOC(=O)C(O)(c1ccccc1)c1ccccc1`, the Potency result in test [1] and in test [2] was “inactive” each time.
With `O=C1CC[C@@]2(O)[C@H]3Cc4ccc(O)c5c4[C@@]2(CCN3CC2CC2)[C@H]1O5`, the Potency result in test [2] is “inactive”.
As to `C=C1C[C@@H]2[C@H](CC[C@]3(C)C(=O)CC[C@@H]23)[C@@]2(C)C=CC(=O)C=C12`, the Potency entry in test [1] and in test [2] was “inactive” each time.
Turning to `Cc1cc(SCc2sc(-c3ccc(C(F)(F)F)c(F)c3)nc2C)ccc1OCC(=O)O`, the Potency result in test [3] is “inactive”.
As for `CN1C(=S)CN=C(c2ccccc2)c2cc(Cl)ccc21`, the Potency result in test [1] and in test [2] was “inactive” in each case.
In the case of `CC[N+](CC)(CC)CC`, the Potency entry in test [1] and in test [2] was “inactive” each time.
For `Oc1ccc(Cl)cc1Cc1ccccc1`, the Potency entry in test [1] and in test [2] was “inactive” each time.
